# Among all 2,700 compounds or so, about 160 (5.9%) showed an effect of 50% or more. The full list was thinned out, with strong results kept by preference.
# Target: Nonstructural protein 3 (Zika virus) (UniProt A0A024AXB9)
# [1] = PRVABC59, Concentration 15.0 uM, Number of replicates 1.0
# [2] = PRVABC59, Concentration 50.0 uM, Number of replicates 1.0
# Nonstructural protein 3 (Zika virus), sequence (A0A024AXB9 as listed by the source): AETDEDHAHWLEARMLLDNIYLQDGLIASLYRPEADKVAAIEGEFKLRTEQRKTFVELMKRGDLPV
smiles,measurement,setting,value
O=C(Nc1nc2[nH]cnc2c(=O)[nH]1)c1cc(Cl)ccc1NS(=O)(=O)c1ccc(Oc2ccccc2Cl)cc1,inhibition,[1],21.9%
CN(C)Cc1ccc(NCc2ccc(N3CCN(C)CC3)cc2)nc1,inhibition,"PRVABC59, Concentration 49.5 uM, Number of replicates 2.0, Standard deviation 0.4640657991367188 %",-2.39%
same,inhibition,"PRVABC59, Concentration 99.01 uM, Number of replicates 2.0, Standard deviation 0.7284754441158133 %",-1.05%
same,inhibition,"PRVABC59, Concentration 198.0 uM, Number of replicates 2.0, Standard deviation 0.8166119221974307 %",1.21%
O=Cc1ccc(N2CCC(C(=O)Nc3c(Cl)cccc3[N+](=O)[O-])CC2)cc1,inhibition,[2],21.7%
CN1CCN(c2ccc(CNS(=O)(=O)c3ccc(C(N)=O)cc3)cc2)CC1,inhibition,"PRVABC59, Concentration 49.5 uM, Number of replicates 2.0, Standard deviation 3.1298940912505486 %",-2.93%
same,inhibition,"PRVABC59, Concentration 99.01 uM, Number of replicates 2.0, Standard deviation 2.0491409994990377 %",-9.18%
CC(C)N(Cc1cnn(C)c1)C(=O)c1cc(Cl)ccc1NS(=O)(=O)c1ccc(Oc2ccccc2Cl)cc1,inhibition,[1],21.9%
CN(C(=O)c1cc(Cl)ccc1NS(=O)(=O)c1ccc(Oc2ccccc2Cl)cc1)[C@H]1CCN(Cc2ccccc2)C1,inhibition,[1],18.4%
CCc1cccc2[nH]c(C(=O)N3C[C@H](n4cc(CO)nn4)CCC3(C)C)cc12,inhibition,"PRVABC59, Concentration 49.5 uM, Number of replicates 2.0, Standard deviation 1.345657751466366 %",1.61%
same,inhibition,"PRVABC59, Concentration 99.01 uM, Number of replicates 2.0, Standard deviation 0.921351350459793 %",4.33%
same,inhibition,"PRVABC59, Concentration 198.0 uM, Number of replicates 2.0, Standard deviation 1.6164058188461652 %",5.38%
O=C(NCC[C@H](O)c1ccccc1)c1cc(Cl)ccc1NS(=O)(=O)c1ccc(Oc2ccccc2Cl)cc1,inhibition,[1],38.9%
COc1ccc(S(=O)(=O)N[C@H]2CC[C@H](C(=O)Nc3nc4ccccc4s3)CC2)cc1,inhibition,"PRVABC59, Concentration 49.5 uM, Number of replicates 2.0, Standard deviation 1.516279405300169 %",4.79%
same,inhibition,"PRVABC59, Concentration 99.01 uM, Number of replicates 2.0, Standard deviation 2.0429029287446374 %",5.82%
same,inhibition,"PRVABC59, Concentration 198.0 uM, Number of replicates 2.0, Standard deviation 2.7145967477005732 %",5.18%
O=Cc1ccc(N2CCC(C(=O)N3CCC[C@H]3c3cccc(F)c3)CC2)cc1,inhibition,[2],24.6%
Cc1cc(CO)c2cccc(NC(=O)C3CCC(CN)CC3)c2n1 (centres undefined),inhibition,"PRVABC59, Concentration 49.95 uM, Number of replicates 2.0, Standard deviation 1.4301713707436838 %",93.7%
same,inhibition,"PRVABC59, Concentration 99.9 uM, Number of replicates 2.0, Standard deviation 0.5018131910126516 %",92.3%
Cc1cc(CO)c2cccc(CC(=O)N3CCC(CN)CC3)c2n1,inhibition,"PRVABC59, Concentration 49.95 uM, Number of replicates 2.0, Standard deviation 0.5547725606279245 %",25.3%
same,inhibition,"PRVABC59, Concentration 99.9 uM, Number of replicates 2.0, Standard deviation 0.00508999060096365 %",39.1%
Cc1cc(CO)c2cccc(NC(=O)C3CC(N)C3)c2n1 (centres undefined),inhibition,"PRVABC59, Concentration 49.95 uM, Number of replicates 2.0, Standard deviation 0.17303270644971713 %",56.1%
same,inhibition,"PRVABC59, Concentration 99.9 uM, Number of replicates 2.0, Standard deviation 0.6659229038704304 %",84.7%
Cc1cc(CO)c2cccc(NC(=O)CNC3CC3)c2n1,inhibition,"PRVABC59, Concentration 49.95 uM, Number of replicates 2.0, Standard deviation 1.7513317050958486 %",17.8%
same,inhibition,"PRVABC59, Concentration 99.9 uM, Number of replicates 2.0, Standard deviation 1.7111876748261923 %",28.9%
Cc1cc(CO)c2cccc(NC(=O)C3CNC3)c2n1,inhibition,"PRVABC59, Concentration 99.9 uM, Number of replicates 2.0, Standard deviation 0.20878200053144555 %",-2.49%
Cc1cc(CO)c2cccc(NC(=O)[C@@H]3C[C@@H](O)CN3)c2n1,inhibition,"PRVABC59, Concentration 49.95 uM, Number of replicates 2.0, Standard deviation 2.1728568355691875 %",17%
same,inhibition,"PRVABC59, Concentration 99.9 uM, Number of replicates 2.0, Standard deviation 5.153634365263829 %",23.7%
Cc1cc(CO)c2cccc(NC(=O)C3CCN(C)CC3)c2n1,inhibition,"PRVABC59, Concentration 49.95 uM, Number of replicates 2.0, Standard deviation 2.9039680698338874 %",1.89%
same,inhibition,"PRVABC59, Concentration 99.9 uM, Number of replicates 2.0, Standard deviation 2.0814932575907883 %",29.5%
Cc1cc(CO)c2cccc(NC(=O)C3CCC(N)CC3)c2n1 (centres undefined),inhibition,"PRVABC59, Concentration 49.95 uM, Number of replicates 2.0, Standard deviation 0.4998117214705663 %",93.2%
same,inhibition,"PRVABC59, Concentration 99.9 uM, Number of replicates 2.0, Standard deviation 0.37327676699721984 %",95.4%
Cc1cc(CO)c2cccc(NC(=O)[C@@H]3CCCC[C@H]3C(=O)O)c2n1,inhibition,"PRVABC59, Concentration 49.95 uM, Number of replicates 2.0, Standard deviation 1.6258787445174738 %",3.41%
same,inhibition,"PRVABC59, Concentration 99.9 uM, Number of replicates 2.0, Standard deviation 1.31977157857946 %",10.8%
CCCCCN(CCCCC)C(=O)C1CCN(c2ccc(C=O)cc2)CC1,inhibition,[2],26.1%
O=Cc1ccc(N2CCC(C(=O)Nc3c(F)cc(F)cc3Cl)CC2)cc1,inhibition,[2],23.6%
COc1cc2c(cc1NC(=O)c1cc(Cl)ccc1NS(=O)(=O)c1ccc(Oc3ccccc3Cl)cc1)oc1ccccc12,inhibition,[1],36.2%
O=C(Nc1ncccc1C(F)(F)F)c1cc(Cl)ccc1NS(=O)(=O)c1ccc(Oc2ccccc2Cl)cc1,inhibition,[1],25.1%
Cn1cc(NC(=O)c2cccc3ncccc23)cn1,inhibition,"PRVABC59, Concentration 49.5 uM, Number of replicates 2.0, Standard deviation 3.392303236065074 %",-6.29%
same,inhibition,"PRVABC59, Concentration 99.01 uM, Number of replicates 2.0, Standard deviation 4.211868261497117 %",-5.3%
same,inhibition,"PRVABC59, Concentration 198.0 uM, Number of replicates 2.0, Standard deviation 3.7498965706755105 %",-3.61%
O=Cc1ccc(N2CCC(C(=O)N3CCN(CCOCCO)CC3)CC2)cc1,inhibition,[2],21.2%
COc1ccc([C@H](C)NC(=O)c2cc(Cl)ccc2NS(=O)(=O)c2ccc(Oc3ccccc3Cl)cc2)cc1,inhibition,[1],35.3%
O=Cc1ccc(N2CCC(C(=O)Nc3ccc(Cl)nc3Cl)CC2)cc1,inhibition,[2],20.5%

# — ChEMBL document CHEMBL5606458, “ASAP - ZIKV NS2B-NS3 protease fluorescence single point” (2024)
